# VP16 counter – inhibits Gal4-VP16 luciferase reporter, ROR gamma counter-screen; 310,000 tested, 3.5% active; Drosophila S2 Gal4-VP16 UAS-luciferase, luminescence, 20 h; Potency, µM (highest dose often 53.6 µM), for inactives: top-dose activity, negative = inhibition, usual class: inhibitors;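 note: Gal4-VP16 expression switched on by copper sulfate through the metallothionein promoter; potency is the fitted concentration of half-maximal effect; nearly all actives have a fitted effect of over 50% in size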
# B2AR arrestin – recruits beta-arrestin to the human beta2-adrenergic receptor. P07550. beta-arrestin recruitment to beta2AR, cell-based reporter. Potency, µM (series often up to 46.1 µM), inactives show at the top dose activation, usual class: activators. 330,000 tested, 0.02% active;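 note: potency is the fitted concentration of half-maximal effect; 0% = DMSO controls and full agonism = EC100 isoproterenol or metaproterenol; nearly all actives have a fitted effect of over 65% in size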
# ELG1 DNA repair – blocks ELG1-dependent DNA repair in HEK293T cells. HEK293T ELG1-luciferase reporter, luminescence, 16 h; DNA damage induced by 5-fluorouridine. Potency, µM (doses to about 46.1 µM), inactives show top-dose activity change, negative = inhibition, actives largely listed as inhibitors. 330,000 tested, 2.3% active. AID 504467; note: potency is the fitted concentration of half-maximal effect; nearly all actives have a fitted effect of over 55% in size
#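 Quantitative HTS, concentration-response format. 2,000 cells/well co-treated with 5-fluorouridine and compound, 16 hr in 5% CO2 at 37 °C; ONE-Glo luminescence read after 30 min.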
# RORgamma inh – inhibitors of mouse ROR gamma transcriptional activity; P51450; Drosophila S2 Gal4-RORgamma UAS-luciferase reporter, 20 h; Potency, µM (top dose mostly 53.6 µM), without a hit: top-dose activity change, negative = inhibition, usual class: inhibitors; 310,000 tested, 5.4% active; note: potency is the fitted concentration of half-maximal effect; nearly all actives have a fitted effect of over 60% in size
# Target sequence (P51450 whole entry, looked up, the tested form may be a part): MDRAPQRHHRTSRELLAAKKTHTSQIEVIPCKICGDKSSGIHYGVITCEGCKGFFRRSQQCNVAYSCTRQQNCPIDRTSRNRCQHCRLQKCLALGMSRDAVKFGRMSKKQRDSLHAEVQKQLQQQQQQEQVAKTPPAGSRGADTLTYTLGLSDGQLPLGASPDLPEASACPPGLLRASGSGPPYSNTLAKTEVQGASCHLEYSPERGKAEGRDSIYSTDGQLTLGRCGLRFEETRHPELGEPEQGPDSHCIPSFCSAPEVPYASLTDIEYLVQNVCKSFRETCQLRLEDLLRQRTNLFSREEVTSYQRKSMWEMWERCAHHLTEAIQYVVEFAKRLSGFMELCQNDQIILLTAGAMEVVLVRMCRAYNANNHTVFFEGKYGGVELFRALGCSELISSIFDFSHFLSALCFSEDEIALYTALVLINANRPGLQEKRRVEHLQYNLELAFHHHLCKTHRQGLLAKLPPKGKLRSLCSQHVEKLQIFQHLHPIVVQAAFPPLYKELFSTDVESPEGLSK
#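 A Gal4/UAS one-hybrid system in insect cells: metallothionein-promoter Gal4–ROR gamma fusion plus Photinus luciferase reporter. Copper sulfate 700 uM final, 20 hr ambient incubation, luminescent detection after 10 min with reagent.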
# TSHR antagonist – human thyrotropin receptor antagonism; activity change, negative = inhibition, % at 11.5 µM; AID 504810; 330,000 tested, 0.2% active; P16473; TSHR-expressing cells, TSH-stimulated cAMP HTRF, 2 h; hits give low values;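 active = activity change below a set negative limit, meaning inhibition stronger than a set level, cut at about -70% in these data; inconclusive = activity change between two set negative limits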
#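 Inhibition of cAMP made by TSHR-expressing cells under TSH stimulation (4nM final, EC80; 2 h, 37 deg C) is quantified with a one-step lysis HTRF kit, anti-cAMP cryptate versus cAMP-d2.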
# Numbers without * were called inactive; u = inconclusive; x = no result shown; [ ] = another dose, or the depositor's remark. The list is not random: actives were taken first. Their share in the collection is about 7.5%. Unless noted, calls come from the whole dose curve; as a rule, active = well fitted curve in the direction sought with a large enough effect; inconclusive = small, poorly fitted or top-dose-only effect, or another doubt; inactive = no such curve, though single readings can be large; an effect the other way counts as inactive or inconclusive. Unless noted, % is set by controls: 0 for no effect and ±100 for the full control effect.
SMILES,VP16 counter,B2AR arrestin,ELG1 DNA repair,RORgamma inh,TSHR antagonist
O=C(CCl)N(c1ccccc1)C1CCCCC1,3.5µM*,0%,16µM*,0.71µM*,16
CC(=O)Nc1ncc(Cc2cccc(Cl)c2)s1,u,-1%,17%,-20%,-9
COc1ccc(/C=N/Nc2nc(N3CCCCC3)nc(N3CCCCC3)n2)cc1[N+](=O)[O-],-8%,-1%,u,16µM*,17
COc1ccc(-c2cn3cc(C(=O)NN)ccc3n2)cc1,10µM*,0%,u,u,-8
Cn1nccc1C(=O)NC1CCCc2c1cnn2-c1ccc(C(C)(C)C)cc1 (stereo not given),2.5µM*,0%,2%,u,-42
Cc1cc(C(=O)N/N=C/c2cccc([N+](=O)[O-])c2)c2ccccc2n1,2%,0%,-10%,-38%,21
CCOC(=O)c1sc(N/N=C/c2ccc(N(C)C)cc2)nc1C,11µM*,0%,3%,u,-4
CCOC(=O)C(C)/C(C)=N\Nc1ccc([N+](=O)[O-])cc1[N+](=O)[O-] (stereo not given),-24%,0%,-6%,u,-14
COC(C(=O)N/N=C(\C)CC(=O)Nc1ccc(N(C)C)cc1)c1ccccc1 (stereo not given),-30%,0%,1%,13µM*,-8
Cc1ccc(SCC(=O)NCc2ccccc2C)cc1,0%,-4%,8%,11%,-122*
COc1ccc(-c2cc(-c3ccc(Cl)cc3)n[nH]2)c(O)c1,u,0%,u,8.9µM*,1
CC(Sc1ccc(S(=O)(=O)N2CCN(C)CC2)cn1)C(=O)NC1CCCCC1 (stereo not given),x,0%,u,x,4
CSCC[C@H](NC(=O)[C@H](Cc1ccc(OS(=O)(=O)O)cc1)NC(=O)[C@@H](N)CC(=O)O)C(=O)NCC(=O)N[C@@H](Cc1c[nH]c2ccccc12)C(=O)N[C@@H](CCSC)C(=O)N[C@@H](CC(=O)O)C(=O)N[C@@H](Cc1ccccc1)C(N)=O,1%,x,x,13%,x
Cc1cc(-n2c(SCC(=O)Nc3ccc(Br)cc3)nc3n[nH]c(C)c3c2=N)ccc1Cl,20µM*,0%,2%,u,-5
CCc1ccc(NC(=O)NCC2CCN(Cc3cccc(Cl)c3)CC2)cc1,4%,0%,0%,-29%,1
CCCCn1c(=O)n(C)c(=O)c2c(C(F)(F)F)cc(-c3ccncc3)nc21,2%,0%,15µM*,-18%,-9
C/C(CCC(=O)OC[C@@H]1O[C@H](C#Cc2ccccc2)C=C[C@@H]1Oc1ccc(C)cc1)=N/O[C@@H](C)c1cc(-c2c(C)cc(C)cc2C)no1,2%[10 µM],x,x,3%[10 µM],x
Cc1cccc(C(=O)NCC(=O)NC(C)c2ccc(-n3ccnc3)cc2)c1 (stereo not given),x,-1%,-1%,x,-4
Cc1cccc(NC(=O)Nc2ccc3c(c2)CCC3)c1,-15%,-1%,u,2%,-11
COc1ccc(CCN2CCC[C@H](CN3CCc4cc(OC)c(OC)cc4CC3=O)C2)cc1OC,5%,x,x,17%,x
CC(C)(C)OC(=O)N[C@@H](Cc1ccccc1)c1nnc(S(=O)(=O)Cc2cccc(F)c2)o1,4.5µM*,0%,u,4.5µM*,u
CC(=O)N(C)c1ccc(N=Nc2c(C)[nH]n(-c3ccccc3)c2=O)cc1,u,0%,-1%,20µM*,-5
O=C(Nc1nnc(C2CC2)s1)C1Cc2ccccc2CN1S(=O)(=O)c1ccccc1F (stereo not given),u,0%,u,8.9µM*,-14
CCCCC[C@H](O)/C=C/[C@@H]1[C@H]2C/C(=C/CCCC(=O)O)O[C@H]2C[C@H]1O,-13%,x,x,6%,x
CCNC(=S)N/N=C1\CCCCc2ccccc21,4µM*,0%,-1%,1.1µM*,2
SMILES,VP16 counter,B2AR arrestin,ELG1 DNA repair,RORgamma inh,TSHR antagonist
CCC(=O)Nc1ccc(C(=O)NNC(=O)Cc2ccccc2)cc1,6%,0%,15%,24%,10
Cc1ccc(C(=O)N/N=C\c2ccc([N+](=O)[O-])s2)cn1,3.2µM*,0%,u,2.8µM*,-13
Cc1cc(CNC(=O)Cn2nc(C)c([N+](=O)[O-])c2C)c2ccccc2n1,-5%,0%,4%,-5%,4
O=C(NC(=S)Nc1ccc(Cc2ccncc2)cc1)c1ccccc1,u,0%,-10%,u,-18
CCOc1c2ccc(C(=O)NCC34CC5CC(CC(C5)C3)C4)cc2nn1CC,11µM*,0%,7%,u,0
COc1ccc(-c2nc3cnc(N4CCOCC4)nc3n(C[C@H]3CCCO3)c2=O)cc1,5%,x,x,-9%,x
O=C(NC(=S)Nc1ccc2c(c1)OCCO2)c1ccc(F)cc1Cl,u,0%,u,11µM*,1
COC(=O)c1c(C)oc2ccc(N(C(=O)c3ccncc3)S(=O)(=O)c3ccc(C)cc3C)cc12,4.5µM*,0%,u,u,-6
Cc1ccc(C(=O)COC(=O)c2ccc(O)cc2)cc1,11µM*,0%,u,u,12
CCC(C)(C)NC(=O)CCCSc1nc2ccccc2s1,-51%,0%,-16%,-40%,-5
CCOc1ccc(N2CC(C(=O)Nc3cccc(C(=O)NC4CC4)c3)CC2=O)cc1 (stereo not given),x,-3%,3%,x,75
COc1ccc(CNS(=O)(=O)CCNC(=O)c2cccc(OC)c2)cc1,x,0%,12%,x,11
Cc1cc(C)c(OCCCCCn2ccnc2)c(C)c1,14µM*,-1%,-7%,11µM*,-3
COc1ccccc1OCC(=O)Nc1nc(C)c(C)s1,-1%,-1%,u,u,9
CN(C)S(=O)(=O)N1CCC(Oc2ccc(C(=O)NC3Cc4ccccc4C3)cc2)CC1,u,0%,16%,u,u
COc1ccc(OC)c(/C=N/NC(=O)CCCC(=O)Nc2cccc(Br)c2)c1,-7%,-1%,u,16%,-10
O=C(NC(c1ccc(Cl)cc1)c1cc(Cl)c2cccnc2c1O)c1cccnc1 (stereo not given),0.71µM*,1%,u,0.71µM*,7
COc1ccc(/C=C/c2nc3ccccc3n2Cc2ccccc2OC)cc1,-84%,0%,u,14µM*,5
Cc1nn(Cc2ccc(C(=O)Nc3nccs3)cc2)c(C)c1Cl,u,-1%,u,13µM*,3
Cc1nn(C(C)C(=O)NNC(=S)Nc2ccc(F)cc2)c(C)c1[N+](=O)[O-] (stereo not given),-13%,0%,15%,u,9
Cc1nc(Nc2nc(CSc3ccc(Cl)cc3)cc(=O)[nH]2)nc2ccccc12,-4%,0%,-12%,-2%,12
COC(=O)Cc1ccc(NC(=S)N2CCN(C)CC2)cc1,-6%[10 µM],0%,0%,u,1
CCN(CC)C(=S)NC(=O)Cc1ccccc1,u,0%,10%,6.3µM*,2
CCc1c(C)[nH]n(-c2nc(-c3cccc([N+](=O)[O-])c3)cs2)c1=O,u,0%,3%,10µM*,-1

# High-throughput results from PubChem.
